The record followed here is PubChem BioAssay (NCATS).

The target of assay [1] is Glutathione peroxidase 1 (Homo sapiens) (UniProt P07203). Kind of assay: Primary qHTS Assay for Inhibitors of Recombinant Selenoprotein Glutathione Peroxidase 1 (GPX1) (AID 1845191). Further: nearly all actives have a fitted effect of over 65% in size. Further: potency means the concentration at half of the fitted maximal effect. On activity, negative = inhibition: on the % scale 0 is the no-effect control and ±100 the full control effect. The method, boiled down:
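Recombinant GPX1 (10 nM final) was preincubated with compound for 30 min at room temperature, then reacted with 1 mM GSH, 0.5 mM CHP, 0.5 mM NADPH and 100 nM glutathione reductase; NADPH fluorescence (340/450 nm) was read at 0 and 15 min.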

Assay [2] concerns the target Phospholipid hydroperoxide glutathione peroxidase GPX4 (Homo sapiens) (UniProt P36969). Kind of assay: Primary qHTS Assay for Inhibitors of Recombinant Selenoprotein Glutathione Peroxidase 4 (GPX4) (AID 1845192). Further: nearly all actives have a fitted effect of over 65% in size. Further: potency means the concentration at half of the fitted maximal effect. On activity change, negative = inhibition: series mostly up to about 50 µM; on the % scale 0 is the no-effect control and ±100 the full control effect. The essentials:
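GR-coupled readout: 100 nM GR, 1 mM GSH, 0.5 mM NADPH; NADPH fluorescence (ex 340/em 450 nm) read at t=0 and after 15 min RT. GPX4 200 nM, preincubated 30 min with compound; substrate 0.5 mM CHP.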

The target in assay [3] is Luciferin 4-monooxygenase (Photinus pyralis) (UniProt P08659). Kind of assay: Primary firefly luciferase (FLuc) qHTS assay for identification of artifact compounds. (AID 1845220). Further: nearly all actives have a fitted effect of over 60% in size.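 On activity change, negative = inhibition: series mostly up to about 54 µM; plate controls were DMSO vehicle for no effect and no enzyme for full effect.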 The essentials: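 qHTS, 15 min compound preincubation with substrate (10 uM luciferin, 10 uM ATP) at RT, then 10 nM FLuc; 5 min; luminescence; % inhibition vs no-enzyme/DMSO controls, 4-parameter Hill fit.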

Assay [4] is described as follows: Primary fluorescence-based thiol-reactive (MSTI) qHTS assay for identification of artifact compounds. (AID 1845221). Further: nearly all actives have a fitted effect of over 65% in size. Further: potency means the concentration at half of the fitted maximal effect.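 On activity change, negative = thiol reactive: series mostly up to about 54 µM; thiol-reactive compounds lower the probe fluorescence signal.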 The essentials:
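MSTI probe at 4 uM final in 2% DMSO/PBS pH 7.4; compounds, 1 h at room temperature in dark. Fluorescence Ex/Em 525/598 nm, normalised to Acetyl-MSTI and MSTI, fitted to 4-parameter Hill.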

The subject of assay [5] is Nanoluciferase (engineered Oplophorus gracilirostris luciferase). Description: Primary Nanoluciferase (NLuc) qHTS assay for identification of artifact compounds. (AID 1845222).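 Further: series mostly up to about 54 µM; 0% = DMSO and -100% = no enzyme.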 The essentials:
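Luminescence read-out of secreted NLuc in S16 cell conditioned medium (1:55); compounds tested with 15 min RT preincubation, then Nano-Glo substrate 1:100, 5 min. % inhibition vs no-enzyme and DMSO controls, 4-parameter Hill fit.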

Assay [6] in a line: Primary redox qHTS assay for identification of artifact compounds. (AID 1845223).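 Further: 0% = DMSO and 100% = reference compound.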 The method, boiled down: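 Amplex Red (25 uM) and HRP (250 mU/mL) in HBSS, with compounds for 15 min, then 250 uM DTT for 30 min, room temperature, dark. Fluorescence 525/598 nm read; normalized to DMSO and 10 uM DA3003; Hill fit.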

“And” between values parts separate entries of the source, which are not always exact repeats. Equal values may be shown once. Unmarked numbers belong to inactive results. Records with an inconclusive call do not appear. The source made the active and inactive calls. The call rests on the fitted dose curve; in most records, active means well fitted curve in the direction sought with a large enough effect; inconclusive means small, poorly fitted or top-dose-only effect, or another doubt; inactive means no such curve, though single readings can be large; an effect the other way counts as inactive or inconclusive. *1 amine or outer side, *2 acyl side, *3 side chain or, on linkers, in order; H or OH if unused. Where a SMILES comes first, the peptide text is derived from it. Bridges are numbered along the chain shown (N, C = ends). X6 = O=C(CCC[*:2])[*:1]

Glutathione peroxidase 1 (Homo sapiens), sequence (P07203 whole entry, looked up): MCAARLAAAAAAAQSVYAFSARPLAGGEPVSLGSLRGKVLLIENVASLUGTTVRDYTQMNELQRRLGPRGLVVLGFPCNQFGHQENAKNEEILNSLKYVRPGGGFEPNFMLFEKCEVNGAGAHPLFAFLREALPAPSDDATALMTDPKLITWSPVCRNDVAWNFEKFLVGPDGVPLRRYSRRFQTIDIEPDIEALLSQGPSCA
Phospholipid hydroperoxide glutathione peroxidase GPX4 (Homo sapiens), sequence (P36969 whole entry, looked up): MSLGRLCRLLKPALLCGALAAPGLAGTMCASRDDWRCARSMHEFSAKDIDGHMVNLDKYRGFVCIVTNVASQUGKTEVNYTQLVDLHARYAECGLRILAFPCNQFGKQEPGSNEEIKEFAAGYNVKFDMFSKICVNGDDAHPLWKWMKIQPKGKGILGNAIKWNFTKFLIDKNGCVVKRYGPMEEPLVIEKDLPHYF

Turning to `CC1CCC2(C)C(CC(O)C(O)C23CO3)C1(C)CCC1=CC(=O)OC1O` (stereo unspecified), the Potency result in assay [1], in assay [2], in assay [3], in assay [4], in assay [5] and in assay [6] was “inactive” each time.
Consider `O=C(c1ccc(NS(=O)(=O)c2cccc3cccnc23)cc1)N1CCN(CC2CC2)CC1`, for which the Potency entry in assay [1], in assay [2], in assay [3], in assay [4], in assay [5] and in assay [6] was “inactive” throughout.
Consider `O=C(NN1CCCCC1)c1nn(-c2ccc(Cl)cc2Cl)c(-c2ccc(C#Cc3ccc(C(F)(F)F)cc3)s2)c1CNS(=O)(=O)N1CCCC1`, for which the Potency result in assay [1], in assay [2], in assay [3], in assay [4] and in assay [5] was “inactive” in each case.
In the case of `C[C@@H]1O[C@@H](O[C@H]2[C@H](OC(=O)[C@]34CCC(C)(C)C[C@H]3C3=CCC5[C@@]6(C)C[C@H](O)[C@H](O[C@@H]7O[C@H](CO)[C@@H](O[C@@H]8O[C@H](CO)[C@@H](O)[C@H](O)[C@H]8O)[C@H](O)[C@H]7O)[C@@](C)(CO)C6[C@H](O)C[C@@]5(C)[C@]3(C)C[C@H]4O)OC[C@H](O)[C@@H]2O)[C@H](O)[C@H](O)[C@H]1O[C@@H]1OC[C@@H](O)[C@H](O[C@@H]2OC[C@](O)(CO)[C@H]2O)[C@H]1O` (stereo partly specified), the activity, negative = inhibition was -19.6% [at 9.52 µM] in assay [1] and 2.77% [at 11.6 µM] in assay [5]. For the same compound, the activity change, negative = inhibition in assay [2] is -11% [at 9.73 µM]; in assay [3], -27.8% [at 11.6 µM]. The activity change, negative = thiol reactive in assay [4] was -12.6% [at 11.5 µM].
As for `CC(=O)N[C@H]1[C@H](O[C@H]2CC[C@@]3(C)C(CC[C@]4(C)C3CC=C3C5CC(C)(C)CC[C@]5(C(=O)O)[C@H](O[C@@H]5O[C@H](CO)[C@@H](O)[C@H](O)[C@H]5O)C[C@]34C)C2(C)C)O[C@H](CO[C@@H]2OC[C@H](O)[C@H](O)[C@H]2O[C@@H]2OC[C@@H](O)[C@H](O)[C@H]2O)[C@@H](O)[C@@H]1O` (stereo partly specified), the Potency entry in assay [1] and in assay [2] was “inactive” in each case. Further, in assay [3], the activity change, negative = inhibition was 2.58% [at 11.6 µM]. Besides, in assay [4], the activity change, negative = thiol reactive is -21.6% [at 11.5 µM]. For the same compound, the activity, negative = inhibition in assay [5] is -3.44% [at 11.6 µM].
Regarding `C[C@]1(O)CC[C@@H]2C(C(=O)O)=CO[C@@H](O[C@@H]3O[C@H](COC(=O)c4ccc(O)cc4)[C@@H](O)[C@H](O)[C@H]3O)[C@@H]21`, the Potency result in assay [1], in assay [2], in assay [3], in assay [5] and in assay [6] was “inactive” in each case. Also, the Potency in assay [4] was 10.3 µM (active).
As for `CC(=O)O[C@@H]1[C@H]2[C@@H](OC(=O)c3ccccc3)[C@@H](C)C[C@]2(O)[C@H](OC(C)=O)[C@@]2(C)[C@@H]3CC(C)(C)C(=O)[C@]3(OC(C)=O)C[C@@]12C`, the Potency entry in assay [1], in assay [2], in assay [3], in assay [4], in assay [5] and in assay [6] was “inactive” throughout.
For the compound `COC(=O)C1(Cc2ccc(O)cc2)OC(=O)C(OC)=C1c1ccc(O)cc1` (stereo unspecified), the Potency result in assay [1], in assay [2], in assay [3], in assay [4] and in assay [5] was “inactive” in each case.
For the compound `COC1CC(OC2CCC3(C)C(=CCC4C3CCC3(C)C(C(C)O)CCC43O)C2)OC(C)C1OC1OC(C)C(OC2OC(COC3OC(COC4OC(CO)C(O)C(O)C4O)C(O)C(O)C3O)C(O)C(O)C2O)C(OC)C1O` (stereo unspecified), the Potency result in assay [1] and in assay [2] was “inactive” each time. Also, the outcome in assay [3] is “inactive [at 11.6 µM]”. Moreover, the activity change, negative = thiol reactive in assay [4] was 54% [at 11.5 µM]. The activity, negative = inhibition in assay [5] was 4.38% [at 11.6 µM].
Take `CC1CCC2C(C)(C)C(O)CCC2(C)C12Cc1c(O)cc3c(c1O2)CN(C(CCC(N)=O)C(=O)O)C3=O` (stereo unspecified): the Potency result in assay [1], in assay [2], in assay [3], in assay [4] and in assay [5] was “inactive” throughout.
For `CC1CCC2(C(=O)OC3OC(CO)C(O)C(O)C3O)CCC3(C)C(=CCC4C5(C)CC(O)C(O)C(C)(C(=O)O)C5CCC43C)C2C1(C)O` (stereo unspecified), the Potency entry in assay [1], in assay [2], in assay [3], in assay [4], in assay [5] and in assay [6] was “inactive” in each case.
Regarding `O=C(NCC(=O)N1CC[C@H](NC2CCC(O)(c3ccc(-c4ncccn4)cn3)CC2)C1)c1cccc(C(F)(F)F)c1` (stereo partly specified), the Potency result in assay [1], in assay [2], in assay [3], in assay [4], in assay [5] and in assay [6] was “inactive” in each case.
As to `CO/N=C(/C(=O)N[C@@H]1C(=O)N2C(C(=O)O)=C(CSC(=O)c3ccco3)CS[C@H]12)c1csc(N)n1`, the Potency in assay [1] was 8.06 µM (active) and 7.18 µM (active); in assay [2], 7.08 µM (active). Moreover, the Potency entry in assay [3], in assay [4], in assay [5] and in assay [6] was “inactive” each time.
Regarding `C=C1CCC2C(OC(=O)C2(O)COC(C)=O)C2C(=C)C(O)CC12` (stereo unspecified), the Potency entry in assay [1], in assay [2], in assay [3], in assay [5] and in assay [6] was “inactive” in each case. Also, in assay [4], the Potency was 7.36 µM (active).
As to `C=C(C)C1CC2(CO)C(=CC1=O)CCC(O)C2C` (stereo unspecified), the Potency entry in assay [1], in assay [2], in assay [3], in assay [4], in assay [5] and in assay [6] was “inactive” throughout.
Regarding `CC[C@H](C)[C@@H]1NC(=O)[C@H](Cc2ccc(OC)cc2)NC(=O)CCCSC[C@@H](C(=O)N2CCC[C@H]2C(=O)N[C@@H](CC(C)C)C(=O)NCC(N)=O)NC(=O)[C@H](CC(N)=O)NC(=O)[C@H](CCC(N)=O)NC1=O` (Y(Me)IQNCPLG-NH2; linker N-5 via X6), the Potency entry in assay [1], in assay [2], in assay [3], in assay [4] and in assay [5] was “inactive” each time.
As for `CC(C)CC(=O)O[C@@H]1OC=C(CO[C@@H]2O[C@H](CO[C@@H]3O[C@H](CO)[C@@H](O)[C@H](O)[C@H]3O)[C@@H](O)[C@H](O)[C@H]2O)[C@H]2C[C@H](O)[C@@H](CO)[C@@H]12`, the Potency result in assay [1], in assay [2], in assay [3], in assay [4], in assay [5] and in assay [6] was “inactive” throughout.
As for `C=C1C2(CCC(=O)OC2(C)C)CC(OC(=O)/C(C)=C/C)C2(C)C13OC14C(=O)OC(C)(C(=O)C12C(=O)OC4C)C3OC(C)=O` (stereo unspecified), the Potency entry in assay [1], in assay [2], in assay [3], in assay [4] and in assay [5] was “inactive” in each case.
Consider `CC(C)C1=CCC(C)(O)C(OC2OC(CO)C(O)C(O)C2O)C1` (stereo unspecified), for which the Potency result in assay [1], in assay [2], in assay [3], in assay [5] and in assay [6] was “inactive” in each case. The Potency in assay [4] is 2.33 µM (active).
